SMILES strings stand for the structures. Results filed as inconclusive are left out. Unmarked numbers belong to inactive results. The source made the active and inactive calls. The call rests on the fitted dose curve; in most records, active means well fitted cell-killing curve with a large enough effect; inconclusive means small, poorly fitted or top-dose-only effect, or effect the other way; inactive means no such curve, though single readings can be large or run the other way.
On the % scale 0 is the no-effect control and ±100 the full control effect; potency means the concentration at half of the fitted maximal effect.

This assay relates to HeLa. The assay is described as follows: Confirmatory qHTS for gynecologic anti-cancer compounds from libraries of approved drugs and bioactive compounds. Further: nearly all actives have a fitted effect of over 55% in size. Particulars: gynecologic cancer cell panel viability, ATPlite luminescence, 48 h; series mostly up to 57.6 µM. The gist of the method:
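ATP-based luminescent viability (ATPlite) after 48 h drug treatment at 37 °C, 5% CO2, across 57.5 uM–0.977 nM in 1:3 steps. Cells seeded at 1,000 per well 16 h beforehand; IC50 values computed, HEK 293T as selectivity control.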
Regarding `Cc1cc(Nc2nc(N[C@@H](C)c3ncc(F)cn3)ncc2Cl)n[nH]1`, the Potency was 968 nM (active).
Still for that read-out and setting: next, `CCCCc1oc2ccc(NS(C)(=O)=O)cc2c1C(=O)c1ccc(OCCCN(CCCC)CCCC)cc1`: 24300 nM (active).
Same read-out and setting: the same measure for `Oc1cn2c(n1)Nc1ccc(Cl)c(Cl)c1C2`: 10.6 nM (active); for `Cn1cnc2c(F)c(Nc3ccc(Br)cc3Cl)c(C(=O)NOCCO)cc21`: “inactive”; for `Cc1cc(Nc2nc(N[C@@H](C)c3ccc(F)cc3)c(C#N)cc2F)n[nH]1`: 1090 nM (active).
Same read-out and setting: the same measure for `Cc1ccc2nc(N)[nH]c(=O)c2c1Sc1ccncc1`: 8630 nM (active).
For `CCS(=O)(=O)c1cccc(-c2cc(C(=O)NC3CCN(C)CC3)c(C)c3[nH]c4ncc(C)cc4c23)c1`, the Potency is 476 nM (active).
On the same count and under the same terms, the same measure for `Nc1nc(=S)c2[nH]cnc2[nH]1`: 2430 nM (active).
In the case of `CC[C@H](Nc1ncnc2nc[nH]c12)c1nc2cccc(F)c2c(=O)n1-c1ccccc1`, the activity change, negative = viability loss was 0.732% [at 10.7 µM].
For the compound `Cc1nc(Nc2n[nH]c3c2CN(C(=O)NC(CN(C)C)c2ccccc2)C3(C)C)c2sccc2n1` (configuration not stated), the Potency is 3060 nM (active).
`Cc1cnc(CNC(=O)c2c(=O)c3ccc(N4CCCN(C)CC4)nc3n3c2sc2ccccc23)cn1`: the activity change, negative = viability loss is -3.33% [at 10.7 µM].
On to `CC(C)C[C@H](NC(=O)[C@H](CCc1ccccc1)NC(=O)CN1CCOCC1)C(=O)N[C@@H](Cc1ccccc1)C(=O)N[C@@H](CC(C)C)C(=O)[C@@]1(C)CO1`, for which the Potency was 10900 nM (active).
Regarding `C[C@@]1(C(=O)Nc2ccc(F)nc2)CCCN1c1nc(Nc2cc(C3CC3)[nH]n2)c2cccn2n1`, the Potency is 968 nM (active).
The same measure, in the same setting: next, `Cc1nc(N)sc1-c1ccnc(Nc2ccc(N3CCOCC3)cc2)n1`: 2170 nM (active); `Cc1cc(C(=O)N2CCN(c3cccc(Cl)c3)CC2)n(-c2ccccc2)n1`: 2170 nM (active); `O=C1N(c2ccccc2)c2ccccc2C1(Cc1ccncc1)Cc1ccncc1`: “inactive”.
The same measure, in the same setting: the same measure for `CN1C(=O)C(Cc2c[nH]c3ccccc23)NC1=S` (configuration not stated): “inactive”; for `Cc1ccc(C(=O)Nc2cccc(C(F)(F)F)c2)cc1-c1ccc2nc(NCCN3CCOCC3)ncc2c1`: 7690 nM (active).
Regarding `CC(C)Nc1cc(-c2c[nH]c(C(=O)N[C@H](CO)c3cccc(Cl)c3)c2)c(Cl)cn1`, the Potency is 21700 nM (active).
For `Cc1csc(NC(=O)c2sc3nc4c(c(C(F)(F)F)c3c2N)CCC4)n1`, the Potency is 1930 nM (active).
On the same count and under the same terms, next, `CCn1c(-c2nonc2N)nc2c(C#CC(C)(C)O)ncc(OCC3CCCNC3)c21` (configuration not stated): 21700 nM (active); `CCCc1nn(C)c2c(=O)[nH]c(-c3cc(S(=O)(=O)N4CCN(C)CC4)ccc3OCC)nc12`: “inactive”.

For the origin of these results see PubChem BioAssay AID1345085 (National Center for Advancing Translational Sciences (NCATS), 2018).
